This note sets out measurements from PubChem BioAssay (Tox21).

Each structure is given as a SMILES string. Several values for one entry are separate records, joined by “and”; a condition that tells them apart may be missing. Equal values may be shown once. Results filed as inconclusive are left out. Activity calls are given as the source filed them. Calls follow the shape of the dose curve; as a rule, active = well fitted cell-killing curve with a large enough effect in the repeat runs; inconclusive = weak or mixed curves; inactive = flat fitted curve, though single readings scatter.
% is scaled to controls: 0 for no effect and ±100 for the full control effect; potency is read from the fitted curve at half-maximal effect.

This experiment can be described thus: qHTS assay to identify small molecule antagonists of the estrogen related receptor (ERR) signaling pathway from Tox21 library - cell viability counter screen (AID 1224834). Also: nearly all actives have a fitted effect of over 30% in size. To be noted: ERR reporter cells viability, CellTiter-Fluor, 17.5 h; series mostly up to 92.4 µM; viability change, negative = cytotoxic: at the top concentration. An excerpt: National Center for Advancing Translational Sciences [NCATS]
NIH Chemical Genomics Center [NCGC]
U.S. Environmental Protection Agency [EPA]
National Institutes of Environmental Health Sciences [NIEHS]
National Toxicology Program [NTP]
U.S. Food and Drug Administration [FDA]
Estrogen related receptors (ERRs), the first orphan nuclear receptors discovered, play an important role in the control of cellular energy metabolism. ERRs are required for high-energy production in response to the environmental challenges. ERR-alpha was also identified as an adverse marker for breast cancer progression; ERR-alpha-positive tumors have a poor prognosis. To screen and to identify environmental compounds that perturb the ERR signaling pathways could provide valuable information for potential therapeutic or preventive measures in the treatment of metabolic disease. To differentiate true ERR antagonists or agonist from cytotoxic substances, the assay is multiplexed with cell viability assay.
Tox21 Assay Protocol Summary:
The ERR cells were dispensed at 2,000 cells/5 ul/well in 1536-well white plates using a Multidrop dispenser. After the assay plates were incubated at a 37 C/5% CO2 incubator for 6 hours, 23 nL of compounds dissolved in DMSO, positive and negative controls or DMSO only was transferred to the assay plate by a pin tool. The plates were incubated at 37 C for 17.5 hours. 1 ul/well of CellTiter-Fluor reagent was added into the assay plates using a Flying Reagent Dispenser. After 30-minute incubation at 37 C/5% CO2, the fluorescence intensity in the plates was measured using a ViewLux plate reader.
Background: Quantitative high-throughput screening tests each substance at several concentrations.
In the case of `COc1ccc(-c2coc3cc(O)ccc3c2=O)cc1`, the “viability change, negative = cytotoxic” value was -1.18% (inactive).
On the same count and under the same terms, then `Cc1cc(-c2ccc(N=Nc3cc(S(=O)(=O)O)c4ccccc4c3N)c(C)c2)ccc1N=Nc1cc(S(=O)(=O)O)c2ccccc2c1N`, with -6.45% (inactive); and `Nc1nc(-c2ccccc2)cs1`, with -4.67% (inactive); and `CCCCCC/C=C\CCCCCCCC(=O)O`, with -0.685% (inactive).
Same read-out and setting: to `CCC(CC)(CC(=O)Nc1cccc(/C=C/c2nc(C3CCC3)cs2)c1)C(=O)O` belongs -8.95% [at 42.5 µM] (inactive); to `CCC(=O)OC(=O)CC`, -1.78% (inactive).
In the case of `CCn1c2ccccc2c2cc([N+](=O)[O-])ccc21`, the “viability change, negative = cytotoxic” value is -12.3% (inactive).
Regarding `CCCCN(CCCC)CC(O)c1cc(Cl)cc2c1-c1ccc(Cl)cc1/C2=C/c1ccc(Cl)cc1` (stereo not given), the Potency is 26.6 µM (active).
On to `COC(C)=O`, for which the “viability change, negative = cytotoxic” value was 1.97% (inactive).
In the case of `CCN(CCN)c1cccc(C)c1`, the Potency result was “inactive”.
For the compound `O=C(O)Cc1ccccc1Nc1c(Cl)cccc1Cl`, the “viability change, negative = cytotoxic” value is 1.23% [at 42.5 µM] (inactive).
In the case of `Cc1nc(-c2ccc(Cl)cc2)oc1COC(C)(C)C(=O)O`, the “viability change, negative = cytotoxic” value was 1.87% [at 42.5 µM] (inactive).
Regarding `COc1cc(C)ccc1O`, the “viability change, negative = cytotoxic” value was -2.16% (inactive).
On to `COC(=O)C1=C(C)NC(C)=C(C(=O)OCCN2CCN(C(c3ccccc3)c3ccccc3)CC2)C1c1cccc([N+](=O)[O-])c1` (stereo not given), for which the Potency was 11.9 µM (active).
In the case of `Sc1nc2ccccc2s1`, the “viability change, negative = cytotoxic” value was -2.48% (inactive).
For `OCCN1CCN(CCCN2c3ccccc3Sc3ccc(C(F)(F)F)cc32)CC1`, the Potency was 29.8 µM (active).
`O=C(O)[C@H](O)[C@@H](O)[C@H](O[C@@H]1O[C@H](CO)[C@H](O)[C@H](O)[C@H]1O)[C@H](O)CO`: the “viability change, negative = cytotoxic” value was -0.287% [at 42.5 µM] (inactive).
Regarding `O=S(=O)(O)c1ccc(N=Nc2c(O)ccc3ccccc23)cc1`, the Potency is 27.3 µM (active).
With `CCCCCCCCCCC[C@@H](C[C@@H]1OC(=O)[C@H]1CCCCCC)OC(=O)[C@H](CC(C)C)NC=O`, the “viability change, negative = cytotoxic” value is -8.63% [at 42.5 µM] (inactive).
Still for that read-out and setting: to `CC(C)Cn1cnc2c(N)nc3ccccc3c21` belongs -3.99% [at 19 µM] (inactive); to `CN(C)Cc1cc(C(C)(C)C)c(O)c(C(C)(C)C)c1`, -7.65% (inactive).
In the case of `CCN(CC)C(=O)c1cc(S(=O)(=O)Cc2ccccc2)c(N2CCC(c3ccccc3)CC2)cc1N(CC)CCN(C)C`, the Potency is 19.1 µM (active).
For `C=Cc1ccccc1C=C`, the “viability change, negative = cytotoxic” value was 2.59% [at 240 µM] (inactive).
In the case of `O=C(O)c1ccc2cc(C(=O)O)ccc2c1`, the “viability change, negative = cytotoxic” value was 2.63% (inactive).
As for `O=c1[nH]c2ccccc2n1CCCN1CCN(C(c2ccccc2)c2ccccc2)CC1`, the Potency was 23.7 µM (active).
`C=CC(C)(CCC=C(C)C)OC=O` (stereo not given): the “viability change, negative = cytotoxic” value is 3.67% (inactive).
On the same count and under the same terms, to `O=C(Oc1ccccc1)Oc1ccccc1` belongs -6.3% (inactive); to `CCCCCCCC/C=C\CCCCCCCCN`, 1.31% [at 42.5 µM] (inactive).
Same read-out and setting: to `CC(C)(C)C1CCC(=O)CC1` belongs 1.61% (inactive).
Consider `O=C(Nc1ccc2c(O)c(N=Nc3ccc(N=Nc4ccc(S(=O)(=O)O)cc4)cc3)c(S(=O)(=O)O)cc2c1)c1ccccc1`, for which the Potency was 24.3 µM (active).
Consider `CCCNCCC`, for which the “viability change, negative = cytotoxic” value was 1.23% (inactive).
Take `CC(C)(C)NSc1nc2ccccc2s1`: the “viability change, negative = cytotoxic” value was -0.846% (inactive).
For `Cc1ccc(C)cc1`, the “viability change, negative = cytotoxic” value is 3.67% (inactive).
Regarding `C1CCC(SSC2CCCCC2)CC1`, the “viability change, negative = cytotoxic” value was -3.22% (inactive).
On to `Cl[Si](Cl)(c1ccccc1)c1ccccc1`, for which the “viability change, negative = cytotoxic” value is 2.61% (inactive).
In the case of `Cc1c(F)c(N2CCNC(C)C2)cc2c1c(=O)c(C(=O)O)cn2C1CC1` (stereo not given), the “viability change, negative = cytotoxic” value was 6.27% [at 42.5 µM] (inactive).
The same measure, in the same setting: to `CCCC1CCC(=O)CC1` belongs 1.68% (inactive).
Regarding `CCO[C@@H]1O[C@H](C(COCc2ccccc2)OCc2ccccc2)[C@H](OCc2ccccc2)[C@H]1O` (stereo not given in full), the Potency is 26.6 µM (active).
For `CC(=O)[C@H]1CC[C@H]2[C@@H]3CCC4=CC(=O)CC[C@]4(C)[C@H]3CC[C@]12C`, the Potency was 30.5 µM (active) and 30.6 µM (active).
`CCC(=O)C(=O)CC`: the “viability change, negative = cytotoxic” value is -9.89% (inactive).
